Assay results from PubChem BioAssay AID1159580 (chemical genetic matrix, 2015).
Where “and” joins values, the source holds several entries; their conditions need not be identical. Equal values may be shown once. The campaign covered roughly 5,500 compounds. About 2,000 (36%) were called active. Roughly 18% stayed inconclusive and do not appear here. No stated cut-off is given here; in the data, active means normalized growth mostly below about 0.91 (no sharp cut-off); inconclusive means no clear call, values can overlap the other calls; inactive means mostly above about 0.92. This is one part of the list.

Assay: chemical genetic growth profiling, strain panel (AID 1159580);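 further: tested at 20 µM; growth read once vehicle control cultures reached saturation at 30 °C; 1 = growth at the plate median or of vehicle wells; lower values mean less growth of the strain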
Details: S. cerevisiae deletion strains, growth OD

Measured: normalized growth

O=C(O)CC[N+](=O)[O-]
inactive: locus YAL013W, strain DEP1, hits give low values 0.991 and 0.999 | locus YAL021C, strain ccr4, hits give low values 0.987 | locus YAL026C, strain drs2, hits give low values 1.01 | locus YAL030W, strain snc1, hits give low values 1 | locus YAL040C, strain CLN3, hits give low values 0.99 | locus YBL061C, strain skt5, hits give low values 1.01 | locus YBR009C, strain hhf1, hits give low values 1.01 | locus YBR021W, strain FUR4, hits give low values 1.12 | locus YBR023C, strain chs3, hits give low values 1.01 | locus YBR171W, strain sec66, hits give low values 1.01 | locus YBR229C, strain ROT2, hits give low values 1.01 | locus YBR231C, strain swc5, hits give low values 1.02 | locus YBR279W, strain paf1, hits give low values 0.999 | locus YCL011C, strain gbp2, hits give low values 1.02 | locus YCL016C, strain dcc1, hits give low values 1 | locus YCL029C, strain bik1, hits give low values 0.985 | locus YCL061C, strain MRC1 (second series), hits give low values 1 | locus YCL061C, strain MRC1, hits give low values 1 | locus YCL069W, strain vba3, hits give low values 0.996 | locus YCR088W, strain abp1, hits give low values 1 | locus YDL005C, strain med2, hits give low values 1 | locus YDL035C, strain GPR1, hits give low values 0.976 | locus YDL040C, strain nat1, hits give low values 0.988 | locus YDL074C, strain BRE1, hits give low values 0.999 | locus YDL101C, strain DUN1, hits give low values 0.998 | locus YDL134C, strain PPH21, hits give low values 0.997 | locus YDL185W, strain tfp1, hits give low values 0.962 | locus YDL192W, strain arf1, hits give low values 0.974 | locus YDR001C, strain nth1, hits give low values 0.993 | locus YDR069C, strain doa4, hits give low values 1.02 | locus YDR101C, strain arx1, hits give low values 0.986 | locus YDR137W, strain rgp1, hits give low values 0.999 | locus YDR150W, strain NUM1, hits give low values 0.972 and 1 | locus YDR159W, strain sac3, hits give low values 1.02 | locus YDR162C, strain NBP2, hits give low values 1.01 | locus YDR195W, strain ref2 0.977 | locus YDR297W, strain sur2, hits give low values 1.02 | locus YDR318W, strain mcm21, hits give low values 0.984 | locus YDR334W, strain swr1, hits give low values 1.01 | locus YDR335W, strain msn5, hits give low values 1 | locus YDR363W, strain ESC2, hits give low values 1.01 | locus YDR388W, hits give low values 0.993 | locus YDR392W, strain spt3, hits give low values 1.02 | locus YDR502C, strain sam2, hits give low values 0.988 | locus YEL003W, strain gim4, hits give low values 1.02 | locus YEL037C, strain rad23, hits give low values 1 | locus YEL061C, strain CIN8 (second series), hits give low values 1 | locus YEL061C, strain CIN8, hits give low values 0.994 | locus YER002W, strain NOP16, hits give low values 1.01 | locus YER015W, strain faa2, hits give low values 1 | locus YER016W, strain bim1, hits give low values 1.01 | locus YER110C, hits give low values 0.963 | locus YER111C, strain swi4, hits give low values 1.01 | locus YER155C, strain BEM2 (second series), hits give low values 1.03 | locus YER155C, strain BEM2, hits give low values 0.99 | locus YER167W, strain BCK2, hits give low values 0.988 | locus YFR010W, strain ubp6, hits give low values 1.01 | locus YGL078C, strain dbp3, hits give low values 0.979 | locus YGL086W, strain mad1, hits give low values 0.982 | locus YGL167C, strain pmr1, hits give low values 1.01 | locus YGL173C, strain kem1, hits give low values 1.02 | locus YGL227W, strain vid30, hits give low values 1 | locus YGL240W, strain doc1, hits give low values 1.04 | locus YGL248W, strain PDE1, hits give low values 1 | locus YGL253W, strain hxk2, hits give low values 1.01 | locus YGR078C, strain PAC10, hits give low values 0.986 | locus YGR135W, strain pre9, hits give low values 0.997 | locus YGR229C, strain SMI1, hits give low values 0.992 and 1 | locus YGR252W, strain gcn5, hits give low values 0.977 | locus YHR013C, strain ard1, hits give low values 0.997 | locus YHR027C, strain rpn1, hits give low values 0.997 | locus YHR030C, strain SLT2, hits give low values 0.983 and 0.976 | locus YHR079C, strain IRE1 (second series), hits give low values 0.996 | locus YHR079C, strain IRE1, hits give low values 0.976 | locus YHR094C, strain hxt1, hits give low values 0.978 | locus YHR129C, strain ARP1, hits give low values 0.986 | locus YHR142W, strain chs7, hits give low values 1.02 | locus YHR200W, strain rpn10, hits give low values 0.973 | locus YIL066C, strain RNR3, hits give low values 0.981 | locus YIL073C, strain SPO22, hits give low values 0.934 | locus YIL125W, strain kgd1, hits give low values 0.984 | locus YIR030C, strain dcg1, hits give low values 0.986 | locus YJL092W, strain hpr5, hits give low values 1 | locus YJL095W, strain BCK1 (second series), hits give low values 1.01 | locus YJL095W, strain BCK1, hits give low values 1 and 1.01 | locus YJL115W, strain asf1, hits give low values 0.997 | locus YJL129C, strain trk1, hits give low values 1.01 | locus YJL134W, strain LCB3, hits give low values 0.991 | locus YJL154C, strain vps35, hits give low values 0.996 | locus YJL164C, strain tpk1, hits give low values 0.993 | locus YJL166W, strain qcr8, hits give low values 1.02 | locus YJL168C, strain set2, hits give low values 0.99 | locus YJL187C, strain SWE1 (second series), hits give low values 0.982 | locus YJL187C, strain SWE1, hits give low values 1.01 | locus YJR043C, strain POL32, hits give low values 0.98 | locus YJR066W, strain TOR1, hits give low values 0.935
